Molecules are shown by their SMILES. Records with an inconclusive call do not appear. Active and inactive are the calls of the source. How the source made its calls: active means hit-call score of the fitted dose curve at least 0.9, where 1 is the maximum; inconclusive means response in the unintended direction; inactive means score below 0.9.

Read-out in the assay: alkyl and aryl transferase (GSTA2), GSTA2 (gene 2939)
Put plainly: CLD_GSTA2_24hr: CellzDirect (CLD) Gene Expression Assay for alkyl and aryl transferase (GSTA2) at 24 hours (AID 2283693). As to the method:
CLD_24hr is a cell-based, multiplexed-readout assay that uses hepatocyte, a human liver primary cell, with measurements taken at 24 hours after chemical dosing in a 96-well plate.CLD_GSTA2_24hr is one of 16 assay component(s) measured or calculated from the CLD_24hr assay. It is designed to make measurements of mRNA induction, a form of inducible reporter, as detected with chemiluminescence signals by Quantitative Nuclease Protection Assay (qNPA) technology.Data from the assay component CLD_GSTA2_24hr was analyzed at the endpoint, CLD_GSTA2_24hr, in the positive analysis fitting direction relative to DMSO as the negative control and baseline of activity. Using a type of inducible reporter, gain-of-signal activity can be used to understand changes in the reporter gene as they relate to the gene GSTA2. Furthermore, this assay endpoint can be referred to as a primary readout. To generalize the intended target to other relatable targets, this assay endpoint is annotated to the transferase intended target family, where subfamily is alkyl and aryl transferase.
Human hepatocyte cultures were treated daily for two consecutive days with fresh dosing solutions containing appropriate concentrations of the 320 ToxCast chemicals (chemical identities were blinded to CellzDirect and other ToxCast collaborators), vehicle control (0.2% DMSO), and positive control inducers as summarized in Table 1. Due to the large number of treatment groups and chemicals examined, the ToxCast chemicals were divided into two groups (spanning two independent cultures of hepatocytes from separate donor preparations (Hu778: ToxCast plates 1 and 2; Hu776: ToxCast plates 3 and 4). Each preparation of human hepatocyte cultures was treated with respective vehicle control, medium only control, set of six positive controls/reference chemicals for the five hepatic receptor pathways, and a subset of eight of the ToxCast chemicals (indoxacarb, pyrithiobac-sodium, norflurazon, cyhalofop-butyl, methomyl, thiram, acetochlor, and propiconazole). These replicate data, coupled with internal replicates designed within the blinded ToxCast chemical library, provided additional data to evaluate interindividual differences between hepatocyte preparations and their potential impact on chemical profiles.Cell morphology and integrity were evaluated using phase-contrast microscopy as an indicator of hepatocyte cell health (Tyson & Green, 1987). Cultures for each treatment group (i.e., media, vehicle [0.2% DMSO], positive control inducers [multiple concentrations], and the ToxCast chemicals [multiple concentrations]) were observed and cell morphology was assessed relative to vehicle control cultures at each harvest time point (0, 6, 24, or 48 h). […] Images were evaluated at the conclusion of the study to assess changes in cell integrity and account for the effects of chemical exposure on uncharacteristic changes in concentration-dependent gene expression profiles. The results from these determinations of apparent cytotoxicity were annotated (yes/no) alongside the corresponding qNPA data for reference.At the conclusion of each treatment period, hepatocyte cultures (96-well) were washed with 1 volume of HBSS, lysed by addition of 25 ul ArrayPlate lysis buffer (HTG, Tucson, AZ), and 70 ul/well of Denaturation Oil, denatured by incubation at 95C for 10 min, and frozen at approximately -70C until analysis by nuclease protection assay (qNPA) (Roberts et al., 2007). For qNPA analysis, cell lysates were thawed at 50C for approximately 30 min, qNPA probes were added, and samples were incubated at 95C for 10 min to begin the detection process by denaturing the target RNA, dissociating the duplexes and secondary structure hybridization. At the conclusion of the hybridization period, S1 nuclease reagent was added to each sample to digest all nonprotected nucleotides at 50C for 60-90 min. […]
For the molecule `COP(=O)(OC)C(O)C(Cl)(Cl)Cl` (stereo not given), the outcome was inactive.
With `CCCOc1nn(C(=O)NS(=O)(=O)c2ccccc2C(=O)OC)c(=O)n1C`, the molecule was called inactive.
The same measure for `FC(F)C(F)(F)OCC(Cn1cncn1)c1ccc(Cl)cc1Cl` (stereo not given): “inactive”; for `CON=C(C(=O)OC)c1ccccc1CON=C(C)c1cccc(C(F)(F)F)c1`: “inactive”.
Under `Nc1nc(N)nc(NC2CC2)n1` stands “inactive”; under `CCC(CC)Nc1c([N+](=O)[O-])cc(C)c(C)c1[N+](=O)[O-]`, “inactive”.
`CSc1nc(NC(C)C)nc(NC(C)C)n1`: the outcome was inactive.
The same measure for `CNC(=O)ON=C(C)SC`: “inactive”; for `C[Si](Cn1cncn1)(c1ccc(F)cc1)c1ccc(F)cc1`: “inactive”.
The same measure for `CCc1cnc(C2=NC(C)(C(C)C)C(=O)N2)c(C(=O)O)c1` (stereo not given): “inactive”; for `CSc1nnc(C(C)(C)C)c(=O)n1N`: “inactive”; for `CCOP(=S)(OCC)Oc1cc(C)nc(C(C)C)n1`: “inactive”.
Under `C[N+]1(C)CCCCC1` stands “inactive”; under `N#CSCSC#N`, “inactive”; under `CN(C)C(=O)Nc1cccc(C(F)(F)F)c1`, “inactive”.
As for `CC(C)N(C(=O)SCC(Cl)=C(Cl)Cl)C(C)C`, the molecule was classed as inactive.
The same measure for `CCOP(=O)(NC(C)C)Oc1ccc(SC)c(C)c1` (stereo not given): “inactive”.
The same measure for `CC1=NNC(=O)N(/N=C/c2cccnc2)C1`: “inactive”; for `CNC(=O)ON=C(SC)C(=O)N(C)C`: “inactive”.
The same measure for `CC(C)[C@H](C(=O)O[C@H](C#N)c1cccc(Oc2ccccc2)c1)c1ccc(Cl)cc1`: “inactive”.
On to `C=C(C)[C@H]1Cc2c(ccc3c2O[C@@H]2COc4cc(OC)c(OC)cc4[C@@H]2C3=O)O1`, for which the result was inactive.
The same measure for `C#CCC1=C(C)C(OC(=O)C2C(C=C(C)C)C2(C)C)CC1=O` (stereo not given): “inactive”; for `S=C1NCCN1`: “inactive”.
Under `CC(C1CC1)C(O)(Cn1cncn1)c1ccc(Cl)cc1` (stereo not given) stands “inactive”; under `CCOP(=S)(OCC)Oc1ccc2c(C)c(Cl)c(=O)oc2c1`, “inactive”; under `CNC(=O)Oc1cccc2c1OC(C)(C)O2`, “inactive”.
Under `CCCCOC(=O)c1ccccc1C(=O)O` stands “inactive”; under `CCCOCC(=Nc1ccc(Cl)cc1C(F)(F)F)n1ccnc1`, “inactive”.
For the molecule `COP(=O)(OC)SCn1c(=O)oc2cc(Cl)cnc21`, the call was inactive.
In the case of `CCNc1nc(Cl)nc(NC(C)(C)C#N)n1`, the call was inactive.
Under `CCOP(=S)(OCC)OC(Cl)C(Cl)(Cl)Cl` (stereo not given) stands “inactive”.
The same measure for `CCOC(=O)CC(SP(=O)(OC)OC)C(=O)OCC` (stereo not given): “inactive”.
The same measure for `CSC1=N[C@@](C)(c2ccccc2)C(=O)N1Nc1ccccc1`: “inactive”; for `CN(C)[C@@H]1C(=O)C(C(N)=O)=C(O)[C@@]2(O)C(=O)C3=C(O)c4c(O)cccc4[C@@](C)(O)[C@H]3[C@H](O)[C@@H]12`: “inactive”; for `COP(=O)(OC)OC(Br)C(Cl)(Cl)Br` (stereo not given): “inactive”.
Take `CCCSP(=O)(OCC)SCCC`: the call was inactive.
The same measure for `CCOP(=S)(Oc1cnc(C(C)(C)C)nc1)OC(C)C` (stereo not given): “inactive”; for `Nc1c(Cl)cc([N+](=O)[O-])cc1Cl`: “inactive”; for `CCOP(=S)(OCC)SCCSCC`: “inactive”.
Under `CCc1cccc(CC)c1N(COC)C(=O)CCl` stands “inactive”.
